Measured potencies and affinities stand elsewhere.
Key:
Klebsiella pneumoniae = details: Concentration 20 uM; ASSAY_TEST Inhibition of Bacterial Growth; detection method Absorption (OD600); MEDIA CAMHB; plate type 384well; NBS; CORNING #3640; time 18 hr
Candida albicans = details: 20 µM
Cryptococcus neoformans = details: Concentration 20 uM; ASSAY_TEST Inhibition of Fungal Growth; detection method Resazurin; Absorption (OD600-OD570); plate type 384well; NBS; CORNING #3640

COc1ccc(C2=NN(C3CCCCCC3)C(=O)C2(C)C)cc1OCCCCOc1ccc(-c2nn[nH]n2)cc1
Inhibition (Klebsiella pneumoniae): 0.76%
Inhibition (Candida albicans): 5.32%
Inhibition (Cryptococcus neoformans): -17.73%

CCN(CC)S(=O)(=O)c1ccc(Cl)c(C(=O)Nc2ccc3nc(C)sc3c2)c1
Inhibition (Klebsiella pneumoniae): 4.43%
Inhibition (Candida albicans): 3.67%
Inhibition (Cryptococcus neoformans): -11.27%

FC(F)(F)c1nnc2ccc(Cl)nn12
Inhibition (Klebsiella pneumoniae): 7.1%
Inhibition (Candida albicans): 2.55%
Inhibition (Cryptococcus neoformans): 2.75%

CC(C)(C)c1cnc(NC(=O)c2ccccc2O)s1
Inhibition (Klebsiella pneumoniae): 10.5%
Inhibition (Candida albicans): 11.6%
Inhibition (Cryptococcus neoformans): 5.21%

Nc1ncnc2c1c(Cc1cccc3ccccc13)nn2CC1CCNCC1
Inhibition (Klebsiella pneumoniae): -3.02%
Inhibition (Candida albicans): 2.11%
Inhibition (Cryptococcus neoformans): -1.33%

Cc1cc(OCC(=O)NCc2ccccc2)c2cc(Br)ccc2n1
Inhibition (Klebsiella pneumoniae): 6.14%
Inhibition (Candida albicans): 0.18%
Inhibition (Cryptococcus neoformans): -5.48%

O=C(Nc1cccc(Cl)c1)c1cnc(N2CCN(c3ccncc3)CC2)c(Cl)c1
Inhibition (Klebsiella pneumoniae): 13.15%
Inhibition (Candida albicans): 2.09%
Inhibition (Cryptococcus neoformans): -9.48%

COc1ccc(C2CC(c3cccs3)=NN2C(=O)c2ccco2)cc1OC (stereo not drawn)
Inhibition (Klebsiella pneumoniae): 20.7%
Inhibition (Candida albicans): 5.76%
Inhibition (Cryptococcus neoformans): -8.05%

Cc1cc(C)c2cc(C(=O)NC3CCCCCCC3)[nH]c2c1
Inhibition (Klebsiella pneumoniae): 18.42%
Inhibition (Candida albicans): 3.94%
Inhibition (Cryptococcus neoformans): -6.05%

Cc1ccc(Oc2ccc(NC(=O)CNc3ccccc3N3CCCC3=O)cc2)cc1
Inhibition (Klebsiella pneumoniae): 9.79%
Inhibition (Candida albicans): 2.74%
Inhibition (Cryptococcus neoformans): -10.82%

Cc1ccc2oc(-c3cc(NC(=O)Cc4ccccc4)ccc3Cl)nc2c1
Inhibition (Klebsiella pneumoniae): 6.29%
Inhibition (Candida albicans): 14.6%
Inhibition (Cryptococcus neoformans): -8.89%

COc1ccc(-c2cnc3ccc(NCc4ccc(S(N)(=O)=O)cc4)nn23)cn1
Inhibition (Klebsiella pneumoniae): 16.22%
Inhibition (Candida albicans): 4.45%
Inhibition (Cryptococcus neoformans): -9.08%

COc1cc(C2=NCCN2)ccc1-c1cn(-c2cccc(C3=NCCN3)c2)nn1
Inhibition (Klebsiella pneumoniae): 15.15%
Inhibition (Candida albicans): 2.69%
Inhibition (Cryptococcus neoformans): 3.58%

Cn1ncc2c(N3CCOCC3)nc(NCCc3c[nH]c4ccccc34)nc21 [TDR79432]
Inhibition (Klebsiella pneumoniae): 9.02%
Inhibition (Candida albicans): 4.1%
Inhibition (Cryptococcus neoformans): -8.59%

Cc1cc(NC(=O)c2ccc(S(=O)(=O)N(Cc3ccccc3)C(C)C)cc2)no1
Inhibition (Klebsiella pneumoniae): 8.9%
Inhibition (Candida albicans): 1.89%
Inhibition (Cryptococcus neoformans): -4.62%

Cl.c1ccc(C[C@@H]2CN(c3nccc(Oc4ccc(-n5ccnc5)cc4)n3)CCN2)cc1
Inhibition (Klebsiella pneumoniae): 13.63%
Inhibition (Candida albicans): 3.57%
Inhibition (Cryptococcus neoformans): -6.59%

OCCc1ccc(Nc2nccc(-c3nnc4ccccn34)n2)cc1
Inhibition (Klebsiella pneumoniae): 15.28%
Inhibition (Candida albicans): 3.06%
Inhibition (Cryptococcus neoformans): -9.75%

Cl.Cl.Cl.NS(=O)(=O)c1cncc(-c2ccc3nccc(-c4cn[nH]c4)c3n2)c1
Inhibition (Klebsiella pneumoniae): -1.63%
Inhibition (Candida albicans): 3.16%
Inhibition (Cryptococcus neoformans): -2.89%

CCCn1c(CNc2ccccc2O)nc2ccccc21
Inhibition (Klebsiella pneumoniae): 12.8%
Inhibition (Candida albicans): -0.42%
Inhibition (Cryptococcus neoformans): -15.95%

CNC(=O)CNc1nc(-c2ccccn2)nc2scc(-c3ccccc3)c12
Inhibition (Klebsiella pneumoniae): 15.46%
Inhibition (Candida albicans): 0.88%
Inhibition (Cryptococcus neoformans): -5.07%

O=C(NC1CCCCC1)N1CCN(Cc2ccc3c(c2)OCO3)CC1
Inhibition (Klebsiella pneumoniae): 10.77%
Inhibition (Candida albicans): 0.64%
Inhibition (Cryptococcus neoformans): -16.64%

CC1CS(=O)(=O)CCN1/N=C/c1ccc([N+](=O)[O-])o1 (stereo not drawn) [NIFURTIMOX]
Inhibition (Klebsiella pneumoniae): 15.43%
Inhibition (Candida albicans): 4.12%
Inhibition (Cryptococcus neoformans): 5.99%

Clc1ccc(CN2CCN(C3=NCCN3)CC2)cc1Cl
Inhibition (Klebsiella pneumoniae): 16.63%
Inhibition (Candida albicans): 2.1%
Inhibition (Cryptococcus neoformans): -10.37%

c1ccc(Oc2ccc(-c3cc(CN4CCOCC4)[nH]n3)cc2)cc1
Inhibition (Klebsiella pneumoniae): 7.99%
Inhibition (Candida albicans): 4.1%
Inhibition (Cryptococcus neoformans): -6.41%

COc1cc(C(F)(F)F)nc2ccc(C)c(N)c12
Inhibition (Klebsiella pneumoniae): 11.25%
Inhibition (Candida albicans): 6.41%
Inhibition (Cryptococcus neoformans): -9.66%

COc1ccc(-c2cnc3cnc(-c4cccc(OC(C)C)c4)cn23)cc1
Inhibition (Klebsiella pneumoniae): 4.82%
Inhibition (Candida albicans): 11.6%
Inhibition (Cryptococcus neoformans): -13.72%

Cc1ccc2[nH]c(C3CCCNC3)c(-c3ccncc3)c2c1.Cl.Cl (stereo not drawn)
Inhibition (Klebsiella pneumoniae): -25.08%
Inhibition (Candida albicans): 4.63%
Inhibition (Cryptococcus neoformans): 1.08%

COc1ccc(-c2onc(C(F)(F)F)c2-c2ccc(Cl)cc2)c(O)c1
Inhibition (Klebsiella pneumoniae): 9.85%
Inhibition (Candida albicans): 2.64%
Inhibition (Cryptococcus neoformans): 8.78%

CC(C)(C)n1nc(-c2ccccc2)c2c(N)ncnc21
Inhibition (Klebsiella pneumoniae): 1.67%
Inhibition (Candida albicans): 1.46%
Inhibition (Cryptococcus neoformans): -15.8%

CC(C)/N=c1\cc2n(-c3ccc(Cl)cc3)c3ccccc3nc-2cc1Nc1ccc(Cl)cc1 [CLOFAZIMINE]
Inhibition (Klebsiella pneumoniae): 13.39%
Inhibition (Candida albicans): 5.63%
Inhibition (Cryptococcus neoformans): -11.17%

O=C(C1CCN(c2cc(-n3cccc3)ncn2)CC1)N1CCc2ccccc2C1
Inhibition (Klebsiella pneumoniae): -8.74%
Inhibition (Candida albicans): 10%
Inhibition (Cryptococcus neoformans): 3.06%

Source: ChEMBL document CHEMBL4513149, “CO-ADD screening of MMV (CH) - MMV compounds” (2021)
